# This is a sample that favours compounds with a hit; in the whole collection about 2.3% have one here.
# CHRM1 antagonist = human M1 muscarinic receptor antagonists, primary screen, CHO-K1 cells, Fluo-8 calcium fluorescence, 1536-well. CHO-K1 hM1, ACh EC80 antagonist. inhibition, % at 3 µM. actives 1.3% (n = 360,000);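 active = percent inhibition above its own plate's cutoff, namely the mean of that plate's compound wells plus 3 SD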;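 also: peak over basal fluorescence ratio during 140 s after agonist addition; 0% = ACh EC80 plus DMSO and 100% = DMSO alone without agonist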
# Target sequence (P11229 whole entry, looked up): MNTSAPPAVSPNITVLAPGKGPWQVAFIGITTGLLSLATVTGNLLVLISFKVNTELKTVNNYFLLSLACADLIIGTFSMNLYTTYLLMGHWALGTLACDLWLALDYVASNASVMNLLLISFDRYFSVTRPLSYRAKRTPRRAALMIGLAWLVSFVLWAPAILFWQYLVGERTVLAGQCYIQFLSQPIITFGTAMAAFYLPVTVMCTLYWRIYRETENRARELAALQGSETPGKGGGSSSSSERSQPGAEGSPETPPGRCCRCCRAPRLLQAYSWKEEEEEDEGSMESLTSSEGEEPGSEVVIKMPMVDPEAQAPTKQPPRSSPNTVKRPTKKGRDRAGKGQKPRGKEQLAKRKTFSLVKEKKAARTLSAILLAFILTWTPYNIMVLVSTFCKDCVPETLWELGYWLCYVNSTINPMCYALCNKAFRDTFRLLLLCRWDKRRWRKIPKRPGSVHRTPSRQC
# CHO-K1 Ca ag = counter-screen for M1 agonists: effect in parental CHO-K1 cells | Fluo-8 calcium fluorescence; scaled to maximal ATP response, vehicle zero | activation, % at 3 µM | actives 0.48% (n = 360,000); in the data active = activation above about 15%;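 also: untransfected CHO-K1 host cells lacking M1 receptor as counterscreen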
# CHRM1 PAM = human M1 muscarinic receptor positive allosteric modulators, primary screen, CHO-K1 cells, Fluo-8 calcium fluorescence, 1536-well; Muscarinic acetylcholine receptor M1 (Homo sapiens), P11229; CHO-K1 hM1, ACh EC20; 0% = ACh EC20, 100% = maximal ACh; activation, % at 3 µM; actives 0.088% (n = 360,000); AID 588819, 2011; in the data active = activation above about 19%, passing the limit was not always enough
# CHO-K1 Ca PAM = nonselective calcium activators in parental CHO-K1 cells, primary screen, counter-screen for M1 PAM project, cell-based, Fluo-8 calcium fluorescence, full deck, 1536-well; AID 602247, 2012; activation, % at 3 µM; actives 0.02% (n = 360,000); ATP EC20; 0% at ATP EC20, 100% at ATP max;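 active = activation above the run cutoff, the mean activation of all test compounds plus 3 SD, cut at about 40% in these data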;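 also: peak over basal fluorescence ratio in a 140 s read after ATP addition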
# CHO-K1 Ca antag = counter-screen for M1 antagonists: effect in parental CHO-K1 cells; inhibition, % at 3 µM; AID 602250; ATP-induced calcium, Fluo-8 fluorescence; actives 0.6% (n = 360,000);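 active = inhibition above a per-plate cutoff, the plate's mean sample inhibition plus 3 SD, cut at about 24% in these data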;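 also: 0% = DMSO plus EC80 ATP and 100% = DMSO alone without ATP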
# CHRM1 agonist = human M1 muscarinic receptor agonists, primary screen, Fluo-8 calcium fluorescence, CHO-K1 cells, HTS; Muscarinic acetylcholine receptor M1 (Homo sapiens), P11229; CHO-K1 hM1, agonist mode; 0% DMSO, 100% acetylcholine EC100; activation, % at 3 µM; actives 0.33% (n = 360,000); AID 588814, 2011;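 active = activation above the run's mean compound activation plus 3 SD, cut at about 16% in these data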;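 also: peak over basal fluorescence ratio within a 140 s kinetic read after compound addition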
# * hit, by the source's call; x = no result given.
SMILES,CHRM1 antagonist,CHO-K1 Ca ag,CHRM1 PAM,CHO-K1 Ca PAM,CHO-K1 Ca antag,CHRM1 agonist
CCC(=O)N(Cc1cc(=O)[nH]c2ccccc12)c1ccccc1C,-6,-1,10,-31,55*,-2
CCOC(=O)N1CCC(N2Cc3cccc(C(=O)NCc4ccc(C)cc4)c3C2=O)CC1,-7,0,-1,-1,5,-3
OC(CSc1ccccc1)CN1CCN(c2ccc(Cl)cc2)CC1 (centres undefined),-12,2,0,6,-9,15
Cc1cc(/C=N/NC(=O)c2ccc(O)cc2)c(C)n1C1CC1,-4,0,1,-13,28*,-1
COc1cc(/C=N/N(C)C)cc(Br)c1O,-24,1,23*,1,-6,-1
CN(Cc1nccn1C)C(=O)c1ccc(OC2CCN(CCc3ccccc3)CC2)cc1,47*,0,-19,-18,5,-6
CCOC(=O)C(Cc1ccccc1)C(=O)Nc1ccc(N(CC)CC)cc1 (centres undefined),33*,3,-25,15,-2,-7
COc1ccc(S(=O)(=O)N2CCC[C@@H]2C(=O)N2CCC[C@H]2C(=O)NCc2ccncc2)cc1C,x,1,x,18,-20,x
CC1CN(CCCCOc2cccc(Oc3ccccc3)c2)CC(C)O1 (centres undefined),29*,1,-24,8,-16,-7
CCn1c(=O)c(C(=O)NCc2ccc(F)cc2)c(O)c2ccccc21,-14,0,4,22,-11,-4
CC1(c2ccc(OC(F)F)cc2)NC(=O)N(CC(=O)Nc2ccc(S(N)(=O)=O)cc2)C1=O (centres undefined),11,0,-3,-5,-2,-3
CN1CCC(N(C)CC(=O)Nc2ccc3c(c2)OC(F)(F)O3)CC1,72*,0,-23,9,-9,-7
Cc1csc2ncc(C(=O)NC(C)c3ccccc3)c(=O)n12 (centres undefined),1,16*,-1,4,14,3
O=C(O)C1C=CCC(C(=O)O)C1 (centres undefined),-3,0,2,8,-8,-2
CN1CCCC(OC(=O)c2ccc(Cl)cc2)C1 (centres undefined),-25,1,9,20,-7,-8
CC(=O)OCC(=O)[C@@]1(O)CC[C@H]2[C@@H]3CCC4=CC(=O)C=C[C@]4(C)[C@@]3(Cl)[C@@H](Cl)C[C@@]21C,-21,0,-14,22,-16,37*
O=[N+]([O-])c1ccc(/C=C/C2=NN(c3ccccc3)C(c3ccco3)C2)o1 (centres undefined),60*,38*,-15,-4,39*,66*
COc1ccc(Cl)cc1-c1nc(-c2ccc(NC(=O)c3cccs3)cc2)no1,-7,1,6,21,-9,-5
O=C(CN1CCOCC1)N/N=C/c1ccc(-c2cccc(Cl)c2Cl)o1,-5,0,7,-11,-2,-6
Nc1cccc(N2C(=O)c3cccc4c(N)ccc(c34)C2=O)c1,14,15*,-14,-3,-8,45*
O=C(CSc1nc2ccccc2o1)Nc1ccc(N2CCOCC2)c(Cl)c1,25,13,-8,0,28*,-2
COc1ccc2oc(C(=O)OCC(=O)NC3(C#N)CCCC3)c(C)c2c1,18,1,-6,-11,16,-1
C(=C\c1ccco1)/C1=NN(c2ccccc2)C(c2ccco2)C1 (centres undefined),11,4,-12,-14,18,2
Cc1cc(N2CCCCC2)nc2ccccc12,30,0,-20,-9,-6,-8
COc1ccc(NC(=O)NNC(=O)CCc2ccc(O)c(O)c2)cc1OC,-5,1,3,10,6,-1
